Screening data: PubChem, National Center for Advancing Translational Sciences (NCATS)
This is a sample that favours compounds with a hit; in the whole collection about 7.3% have one here.
ELG1 genotoxic: induces genotoxicity in HEK293T cells with luciferase-tagged ELG1 | HEK293T ELG1-luciferase reporter, luminescence, 16 h | Potency, µM (series often up to 46 µM), for the others: top-dose activity change, positive = activation, actives largely listed as activators | 1.3% of 330,000 active; note: % of control where 0% means no effect; nearly all actives have a fitted effect of over 60% in size
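Step 1: seed 2,000 HEK293T ELG1-luciferase cells per well. Step 2: add compound or DMSO, incubate 16 hr at 37 °C. Step 3: ONE-Glo, 30 min at room temperature, read luminescence.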
Luc counter: Kinase-Glo luciferase inhibition (counter-screen); Q27757; Kinase-Glo luciferase, ATP luminescence, 8 min; Potency, µM (highest dose often 38.3 µM), without a hit: at the highest dose activity change, negative = inhibition, actives largely listed as inhibitors; 0.28% of 200,000 active; note: % is set by controls: 0 for no effect and ±100 for the full control effect; nearly all actives have a fitted effect of over 60% in size
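Luminescence was the read-out, taken after 8-minute incubation at ambient temperature. Luciferase turned over luciferin with 10 uM ATP in imidazole pH 7.2 buffer containing KCl, MgCl2, Tween 20 and BSA.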
Rab9 promoter act: activates the Rab9 promoter; Huh7 Rab9 promoter-luciferase reporter, luminescence, 24 h; Potency, µM (top dose mostly 9.22 µM), without a hit: top-dose activation, negative = inhibition, hits mostly activators; 2.8% of 320,000 active; AID 485297; note: % of control where 0% means no effect; nearly all actives have a fitted effect of over 60% in size
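Luminescence read-out: Huh7 cells stably expressing Rab9-luciferase, treated 24 h with compound at 37 °C, then lysed with luciferase reagent for 10 min at ambient before reading.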
SMN2 splice up: increases expression of the SMN2 splice variant; AID 1458; 2.8% of 210,000 active; HEK293 SMN2-luciferase splicing reporter, luminescence, 30-36 h; Potency, µM (series often up to 46.1 µM), for inactives: at the highest dose activity change, positive = activation, most hits filed as activators; note: % of control where 0% means no effect; nearly all actives have a fitted effect of over 55% in size
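HEK293 cells carry an SMN2 […]–luciferase reporter in which exon 7 inclusion puts luciferase in frame. Cells were plated 10-12 h before compound addition, then incubated 30-36 h at 37C. ONE-Glo luminescence was read; sodium butyrate at 4.5 mM final served as control.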
FLuc counter: inhibits or activates purified firefly luciferase, miR-21 counter-screen | P08659 | purified FLuc, Km substrates, luminescence inhibition | Potency, µM (series often up to 57.5 µM), for the others: at the highest dose activity change, negative = inhibition, usual class: inhibitors | 6.9% of 360,000 active;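 note: plate controls were vehicle for no effect and reference inhibitor for full effect; nearly all actives have a fitted effect of over 55% in size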
Target sequence (P08659 whole entry, looked up): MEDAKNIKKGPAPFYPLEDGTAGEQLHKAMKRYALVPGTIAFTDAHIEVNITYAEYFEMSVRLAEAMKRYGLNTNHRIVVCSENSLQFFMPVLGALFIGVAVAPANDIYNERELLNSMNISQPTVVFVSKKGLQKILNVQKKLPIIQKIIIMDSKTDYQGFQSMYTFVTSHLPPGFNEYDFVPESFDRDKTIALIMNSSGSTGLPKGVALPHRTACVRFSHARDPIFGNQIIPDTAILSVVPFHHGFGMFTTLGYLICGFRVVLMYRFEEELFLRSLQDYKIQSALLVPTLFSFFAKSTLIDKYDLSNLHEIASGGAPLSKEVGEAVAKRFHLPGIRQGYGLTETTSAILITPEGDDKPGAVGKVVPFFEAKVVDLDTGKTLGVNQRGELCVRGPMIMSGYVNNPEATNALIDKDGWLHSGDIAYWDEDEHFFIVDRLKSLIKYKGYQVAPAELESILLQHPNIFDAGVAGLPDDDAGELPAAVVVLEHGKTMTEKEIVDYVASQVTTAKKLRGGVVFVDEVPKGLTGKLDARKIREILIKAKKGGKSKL
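Purified P. pyralis luciferase (10nM final) with 10uM D-luciferin and 10uM ATP (Km levels) in 50mM Tris acetate pH 7.5, 10mM Mg acetate, 0.01% Tween-20, 0.05% BSA; qHTS 6-point titration, ~60 µM downward; luminescence read.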
NPC1 prom act: activators of NPC1 promoter; Huh7 NPC1 promoter luciferase reporter, 24 h; Potency, µM (titrated, usually from 9.22 µM), without a hit: at the highest dose activation, most hits filed as activators; 2.4% of 320,000 active; note: % of control where 0% means no effect; nearly all actives have a fitted effect of over 60% in size
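Stable NPC1-promoter luciferase Huh7 line; cpd (DMSO) 24 h, 37 °C, 5% CO2; Amplite luciferase reagent 10 min RT; luminescence readout. qHTS format.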
* marks the source's active call; other numbers are inactive results; u = inconclusive; x = no result shown; [ ] = remark or other dose. Calls come from the whole dose curve; as a rule, active = well fitted curve in the direction sought with a large enough effect; inconclusive = small, poorly fitted or top-dose-only effect, or another doubt; inactive = no such curve, though single readings can be large; an effect the other way counts as inactive or inconclusive. Potency is the fitted concentration of half-maximal effect.

SMILES | ELG1 genotoxic | Luc counter | Rab9 promoter act | SMN2 splice up | FLuc counter | NPC1 prom act
C(=N\Nc1nc2ccccc2[nH]1)/c1ccc2ncccc2c1 | -8% | x | 0.79µM* | x | 2.1µM* | 1.4µM*
O=C(NCc1cccs1)c1ccc(Cn2c(SCc3ccc(F)cc3)nc3cccnc32)cc1 | x | x | x | x | 5.4µM* | x
O=C(/C=C1\NC2(CCCC2)Cc2ccccc21)C(=O)N/N=C/c1ccccc1O | 1% | -1% | -24% | -80% | -2% | -20%
CC(=O)Nc1ccc(NC2=CC(=O)c3ccccc3C2=O)cc1 | u | x | 2µM* | x | u | u
O=C(COc1ccccc1)NCC(=O)NC1CCCCC1 | 4% | -3% | 2% | 12% | -1% | -3%
Cc1ccccc1C(=O)N1c2ncnn2C2(CCCCC2)[C@@H]2CCCC[C@@H]21 | x | x | x | x | 2% | x
Cc1ccnc(NC(=O)c2ccc(S(=O)(=O)N3CCCCC3)cc2)c1 | -1% | x | 1% | x | -9% | 3%
O=C(Nc1cccc(-c2ccc(N3CCCCC3)nn2)c1)c1ccc(Br)o1 | 2.3µM* | x | 2.8µM* | x | 0.34µM* | 1.3µM*
COc1ccc(-c2noc(CCC(=O)Nc3cccc(C)c3C)n2)cc1OC | x | x | x | -3% | -13% | x
NC(=O)c1ccc2nc(NC(=O)c3ccc(N)cc3)sc2c1 | 16% | -4% | u | u | 3µM* | u
CCN=c1scc(C)n1/N=C/c1ccsc1 | u | -2% | 3.2µM* | u | 17µM* | 3.2µM*
COC(=O)c1ccccc1S(=O)(=O)Oc1ccc(-c2ccc(C(=O)O)cc2)cc1 | 3% | x | 6% | x | -14% | 11%
CC(=O)N(C)Cc1ccc(C(=O)CCl)cc1 | u | 2% | -24% | u | -4% | -26%
COc1ccccc1C(=O)NCC(=O)Nc1ccc2c(c1)CCC2 | u | x | 26% | x | 12µM* | u
COc1cc(OC)c(OC)cc1/C=N/NC(=O)c1cc(-c2cccn2C)n[nH]1 | 0% | 0% | 0% | 2% | -16% | 5%
CN=C1S/C(=C\c2ccc(SC)cc2)C(=O)N1C | 10µM* | x | 17% | x | 12µM* | u
Cc1ccc(C(=O)/C=C/Nc2cccc([N+](=O)[O-])c2)o1 | u | -6% | 3.2µM* | 14µM* | 5.4µM* | u
CCN1CCN(c2oc(-c3ccccc3)nc2S(=O)(=O)c2ccc(C)cc2)CC1 | 0% | x | -10% | x | 3% | -1%
Cc1cc2ncn(/N=C/c3cccnc3)c2cc1C | 5% | -1% | -9% | -14% | u | -3%
COc1cccc(-c2nn3c(-c4cccc(C)c4)nnc3s2)c1 | 12% | 11% | 8% | 3% | 19µM* | -9%
NS(=O)(=O)c1cccc(NC(=O)c2ccc3nc[nH]c3c2)c1 | -1% | x | -6% | x | 19µM* | -5%
CC(=O)Nc1cccc(NC(=O)c2cccc(-c3ccc(O)cc3)c2)c1 | 0% | x | 10% | x | 9.5µM* | 6%
Cc1cc(C(=O)OCC(=O)NC(C)C)c(C)o1 | 4% | 0% | -2% | -14% | -2% | -4%
O=c1cc[nH]c2c(C(F)(F)F)cccc12 | -2% | 2% | -4% | u | 5% | 0%
Cc1ccc2c(COC(=O)c3ccccc3Cl)cc(=O)oc2c1 | 15µM* | x | 19% | x | 0.85µM* | u
CCc1ccc(Nc2n[n+](-c3ccccc3)c(-c3ccc(C(=O)O)cc3)s2)cc1 | 9% | x | 3% | x | u | 8%
O=C(COC(=O)c1cccc(-n2cnnn2)c1)c1ccc(Br)cc1 | u | x | u | x | 6.7µM* | u
Cc1cnc(NC(=O)c2ccc(-c3nc4ccccc4s3)o2)s1 | -5% | 2% | 13% | 0% | 17µM* | 30%
